# Measurements: PubChem BioAssay (NCATS)
# Results filed as inconclusive are left out. A number with no mark means an inactive call. The source made the active and inactive calls. Calls come from the whole dose curve; as a rule, active = well fitted curve in the direction sought with a large enough effect; inconclusive = small, poorly fitted or top-dose-only effect, or another doubt; inactive = no such curve, though single readings can be large; an effect the other way counts as inactive or inconclusive.
# Experiment: qHTS for Inhibitors of Plasmodium falciparum (DD2) proliferation (AID 504314);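 note: parasite DNA measured by SYBR Green fluorescence after red cell lysis; plate controls were DMSO vehicle for no effect and artemisinin wells for full effect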
# Settings: P. falciparum Dd2 in erythrocytes, SYBR Green growth, 72 h; series mostly up to 6.11 µM; activity, negative = inhibition: at the top concentration
# How it was run: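 Erythrocytes infected with P. falciparum Dd2 (0.3% parasitemia, 2.5% hematocrit) exposed to compound 72 h at 37C, 5% CO2. Parasite DNA quantified by SYBR Green fluorescence after saponin/Triton lysis overnight; normalized to 0.29 uM artemisinin and DMSO.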
SMILES,Potency,"activity, negative = inhibition"
CCCCC1=CC2=C(c3ccco3)C(=O)C(C)(OC(=O)c3ccc(OC)cc3)C(=O)C2=CN1CC1CC1 (stereo not given),inactive,–
COC(=O)C[C@H]1c2ccccc2[C@@H]2C(=C[C@@H](C)[C@H]3C(=O)N(O)C(=O)[C@H]32)N1C(=O)OC,–,-5.35%
C=CCN1C(=O)CC[C@@]23C1=NC(C(=O)OC)=C(C(=O)OC)[C@@H]2N(C)c1ccccc13,–,1.81%
CCN1C(=NCc2cccc(Cl)c2)N[C@@H](CCc2ccccc2)[C@H](C(=O)OC)[C@H]1C,–,0.0174%
CO[C@H](C1CCCCC1)[C@H](C)C=CCC(=O)OCCCc1ccccc1,–,0.654%
COC(=O)CCCC1=CC2=C(c3ccccc3)C(=O)C(C)(OC(=O)C3CCCC3)C(=O)C2=CN1CCCCO (stereo not given),inactive,–
COC(=O)N[C@H](C(C(=O)OC)=C(C)NCc1ccccc1)c1ccc(Cl)cc1,–,-8.26%
CC=COC(=O)N[C@@H](c1cccc(C)c1)[C@]1(C(=O)OCC)CCCC1=O,–,0.366%
COC[C@H]1O[C@@H](c2c(OC)cc(OC)cc2OC)[C@H](OC)[C@@H](OC)[C@H]1OC,–,-0.903%
CCCCC1=CC2=C(c3ccco3)C(=O)C(C)(OC(=O)c3ccc(OC)cc3)C(=O)C2=CN1CCN1CCOCC1 (stereo not given),inactive,–
COCCN1C(=O)NC(c2cccc(F)c2)C(C(C)=O)=C1C (stereo not given),–,-5.97%
COC(=O)[C@H]1O[C@@H](c2cc(OC)c(C)c(OC)c2O)[C@H](C)[C@@H](O)[C@@H]1C,–,2.42%
C=C(C)C(O)C=CC=Cc1ccccc1 (stereo not given),–,-5.68%
COC(=O)[C@H]1[C@@H](c2ccccc2)NC(=O)N(Cc2ccccc2)[C@@H]1C,–,-1.18%
COC(=O)N[C@H](C(C(=O)OC)=C(C)NCc1ccccc1)c1ccco1,–,1.16%
C[C@@H]1CC2=CCCC2[C@]2(O1)C(=O)Nc1cccc(Br)c12 (stereo not given in full),–,-8.39%
C=CCN=C1N[C@@H](c2ccccc2)[C@H](C(=O)OC)[C@@H](C)N1CC,–,0.975%
O=C(Oc1ccccc1)[C@H]1O[C@H]1c1ccccc1,–,-2.52%
CC(=O)OC[C@H]1O[C@H](C#Cc2ccccc2)C=C[C@H]1O,–,1.17%
CCN1C(=O)NC(c2cccs2)C(C(C)=O)=C1C (stereo not given),–,-7.16%

SMILES,Potency,"activity, negative = inhibition"
C=C(C(C)=O)C(O)c1ccc(Cl)cc1 (stereo not given),–,-2.31%
CCN1C(=O)N[C@@H](CCc2ccccc2)[C@H](C(C)=O)[C@H]1C,inactive,–
COC(=O)C(C(=O)OC)C1c2ccccc2C=C(C2CC2)N1C(=O)OC (stereo not given),inactive,–
C=CCOC(=O)C(C(C)=O)[C@@H](NC(=O)OC)c1ccc(Cl)cc1 (stereo not given in full),–,-2.22%
COC1=C[C@H](C(=O)NCCNC(C)=O)[C@H](C)[C@@H](c2ccccc2)CC1=O,–,-1.56%
C=CCOC(=O)C(C(=O)CC)[C@@H](NC(=O)OC)c1ccc(F)cc1 (stereo not given in full),–,2.73%
CCOC(=O)C(c1ccc(OC)c(OC)c1)C1c2ccccc2C=C(C)N1C(=O)OC (stereo not given),–,-0.0023% [at 1.12 µM]
COCC1=Cc2cc3c(cc2C(C(C(=O)OC)C(=O)OC)N1C(=O)OC)OCO3 (stereo not given),inactive,–
O=C1[C@@H]2[C@H]3[C@H](O)[C@H](O)CC(=NOC[C@@H](O)COCc4ccco4)[C@H]3CC[C@H]2C(=O)N1C[C@@H]1CCCO1,–,-1.99%
CCC=CCCC(OC(=O)c1ccc(Br)cc1)C1=CCCCC1=O (stereo not given),–,-7.85%
C[C@H]1C[C@@H](C)O[C@@]2(C1)C(=O)Nc1ccccc12,inactive,–
C=C(C(C)=O)C(O)c1ccc([N+](=O)[O-])cc1 (stereo not given),–,-9.75%
C[C@H]1Cc2c(-c3ccccc3)nc3c(c2CO1)CN(C(=O)NCc1ccco1)CC3,–,0.465% [at 1.12 µM]
C=C(C)C(=O)C=CCCCC=CC(=O)OCC,–,-4.38%
COc1ccc(O[C@H]2C=C[C@@H](c3ccccc3)O[C@H]2COC(=O)CCC(C)=NO[C@@H](C)c2cc(-c3c(C)cc(C)cc3C)no2)cc1,–,-5.42%
COc1cccc2c1[C@H](C=Cc1ccccc1)[C@@H]([C@H](O)CO)OC2,–,-5.7%
CC[C@H](C)[C@@H](NC(=O)O[C@@H]1C(=O)c2cc(OC)ccc2O[C@H]1c1ccc(OC)c(Br)c1)C(=O)OC,–,-4.56%
CCOC(=O)NN=C1C[C@@H](O)[C@@H](O)[C@@H]2[C@H]3C(=O)N(Cc4ccc5c(c4)OCO5)C(=O)[C@@H]3CC[C@@H]12,–,-4.29%
CN1c2ccccc2[C@@]2(O)C(=O)[C@@]1(C)[C@@H]1c3ccccc3C[C@H]12,–,-8.08%
COC(=O)C1C[C@@]23C(=NN=C(SC)C2N(C)c2ccc(OC)cc23)N1C(C)=O (stereo not given in full),–,-15%

# Experiment: qHTS for Inhibitors of Plasmodium falciparum (GB4) proliferation (AID 504315);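 note: 0% = DMSO vehicle and -100% = 0.29 µM artemisinin control; nearly all actives have a fitted effect of over 50% in size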
# Settings: P. falciparum GB4 in erythrocytes, SYBR Green DNA, 72 h; series mostly up to 6.7 µM; activity change, negative = inhibition: at the top concentration
# How it was run: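 Erythrocytes infected with P. falciparum line (0.3% parasitemia, 2.5% hematocrit final) incubated with compounds 72 h at 37 °C, 5% CO2; SYBR Green lysis buffer added, fluorescence read next day. Normalized to 0.29 uM artemisinin and DMSO.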
SMILES,Potency,"activity change, negative = inhibition [%]"
CCCCC1=CC2=C(c3ccco3)C(=O)C(C)(OC(=O)c3ccc(OC)cc3)C(=O)C2=CN1CC1CC1 (stereo not given),inactive,–
COC(=O)C[C@H]1c2ccccc2[C@@H]2C(=C[C@@H](C)[C@H]3C(=O)N(O)C(=O)[C@H]32)N1C(=O)OC,–,-5.03
C=CCN1C(=O)CC[C@@]23C1=NC(C(=O)OC)=C(C(=O)OC)[C@@H]2N(C)c1ccccc13,–,-4.85
CCN1C(=NCc2cccc(Cl)c2)N[C@@H](CCc2ccccc2)[C@H](C(=O)OC)[C@H]1C,–,5.56
CO[C@H](C1CCCCC1)[C@H](C)C=CCC(=O)OCCCc1ccccc1,–,13.7
COC(=O)CCCC1=CC2=C(c3ccccc3)C(=O)C(C)(OC(=O)C3CCCC3)C(=O)C2=CN1CCCCO (stereo not given),inactive,–
COC(=O)N[C@H](C(C(=O)OC)=C(C)NCc1ccccc1)c1ccc(Cl)cc1,–,4.08
CC=COC(=O)N[C@@H](c1cccc(C)c1)[C@]1(C(=O)OCC)CCCC1=O,–,5.89
COC[C@H]1O[C@@H](c2c(OC)cc(OC)cc2OC)[C@H](OC)[C@@H](OC)[C@H]1OC,–,9.66
CCCCC1=CC2=C(c3ccco3)C(=O)C(C)(OC(=O)c3ccc(OC)cc3)C(=O)C2=CN1CCN1CCOCC1 (stereo not given),inactive,–
COCCN1C(=O)NC(c2cccc(F)c2)C(C(C)=O)=C1C (stereo not given),–,13.6
COC(=O)[C@H]1O[C@@H](c2cc(OC)c(C)c(OC)c2O)[C@H](C)[C@@H](O)[C@@H]1C,–,17.7
C=C(C)C(O)C=CC=Cc1ccccc1 (stereo not given),–,-3.94
COC(=O)[C@H]1[C@@H](c2ccccc2)NC(=O)N(Cc2ccccc2)[C@@H]1C,–,11.7
COC(=O)N[C@H](C(C(=O)OC)=C(C)NCc1ccccc1)c1ccco1,–,14.3
C[C@@H]1CC2=CCCC2[C@]2(O1)C(=O)Nc1cccc(Br)c12 (stereo not given in full),–,3.38
C=CCN=C1N[C@@H](c2ccccc2)[C@H](C(=O)OC)[C@@H](C)N1CC,–,7.55
O=C(Oc1ccccc1)[C@H]1O[C@H]1c1ccccc1,–,-10.4
CC(=O)OC[C@H]1O[C@H](C#Cc2ccccc2)C=C[C@H]1O,–,12.6
CCN1C(=O)NC(c2cccs2)C(C(C)=O)=C1C (stereo not given),–,3.3

SMILES,Potency,"activity change, negative = inhibition [%]"
C=C(C(C)=O)C(O)c1ccc(Cl)cc1 (stereo not given),–,13.3
CCN1C(=O)N[C@@H](CCc2ccccc2)[C@H](C(C)=O)[C@H]1C,inactive,–
COC(=O)C(C(=O)OC)C1c2ccccc2C=C(C2CC2)N1C(=O)OC (stereo not given),inactive,–
C=CCOC(=O)C(C(C)=O)[C@@H](NC(=O)OC)c1ccc(Cl)cc1 (stereo not given in full),–,10.9
COC1=C[C@H](C(=O)NCCNC(C)=O)[C@H](C)[C@@H](c2ccccc2)CC1=O,–,8.33
C=CCOC(=O)C(C(=O)CC)[C@@H](NC(=O)OC)c1ccc(F)cc1 (stereo not given in full),–,9.5
CCOC(=O)C(c1ccc(OC)c(OC)c1)C1c2ccccc2C=C(C)N1C(=O)OC (stereo not given),inactive,–
COCC1=Cc2cc3c(cc2C(C(C(=O)OC)C(=O)OC)N1C(=O)OC)OCO3 (stereo not given),inactive,–
O=C1[C@@H]2[C@H]3[C@H](O)[C@H](O)CC(=NOC[C@@H](O)COCc4ccco4)[C@H]3CC[C@H]2C(=O)N1C[C@@H]1CCCO1,–,8.89
CCC=CCCC(OC(=O)c1ccc(Br)cc1)C1=CCCCC1=O (stereo not given),–,-2.96
C[C@H]1C[C@@H](C)O[C@@]2(C1)C(=O)Nc1ccccc12,inactive,–
C=C(C(C)=O)C(O)c1ccc([N+](=O)[O-])cc1 (stereo not given),–,7.5
C[C@H]1Cc2c(-c3ccccc3)nc3c(c2CO1)CN(C(=O)NCc1ccco1)CC3,inactive,–
C=C(C)C(=O)C=CCCCC=CC(=O)OCC,–,-2.77
COc1ccc(O[C@H]2C=C[C@@H](c3ccccc3)O[C@H]2COC(=O)CCC(C)=NO[C@@H](C)c2cc(-c3c(C)cc(C)cc3C)no2)cc1,–,0.247
COc1cccc2c1[C@H](C=Cc1ccccc1)[C@@H]([C@H](O)CO)OC2,–,0.0172
CC[C@H](C)[C@@H](NC(=O)O[C@@H]1C(=O)c2cc(OC)ccc2O[C@H]1c1ccc(OC)c(Br)c1)C(=O)OC,–,9.29
CCOC(=O)NN=C1C[C@@H](O)[C@@H](O)[C@@H]2[C@H]3C(=O)N(Cc4ccc5c(c4)OCO5)C(=O)[C@@H]3CC[C@@H]12,–,7.77
CN1c2ccccc2[C@@]2(O)C(=O)[C@@]1(C)[C@@H]1c3ccccc3C[C@H]12,–,8.56
COC(=O)C1C[C@@]23C(=NN=C(SC)C2N(C)c2ccc(OC)cc23)N1C(C)=O (stereo not given in full),–,7.8
